Activity calls are given as the source filed them.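 Rule for the calls: active = compounds whose cell count with miR-34 switched on is under 0.7 times the count with it off; inactive = the rest.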

Fold change data for 40 compounds are collected here from PubChem BioAssay.

The first assay in a line: sensitizers of A549 cells to miR-34 induction, primary screen, imaging, A549 dox-inducible miR-34, nuclei and caspase counts (AID 1347080). Note: test concentration not given here. The following applies: A549 miR-34 inducible, Hoechst nuclei count, 48 h; stronger effect = lower value; cell number ratio, induced over uninduced.
Take `OC[C@H]1NC[C@H](O)[C@@H](O)[C@@H]1O`: the fold change is 0.965 (inactive).

Regarding `C[C@@H](C(=O)O)c1ccc(-c2ccccc2)c(F)c1`, the fold change was 0.967 (inactive).

On to `CCCCC[C@H](O)/C=C/[C@H]1CC[C@H](O)[C@@H]1CCCCCCC(=O)O`, for which the fold change was 0.966 (inactive).

Consider `O=C(O)CCC/C=C\C[C@H]1[C@@H](O)CC(=O)[C@@H]1/C=C/[C@@H](O)CCc1ccccc1`, for which the fold change is 0.982 (inactive).

As to `CCCCC[C@H](O)/C=C/[C@H]1C(=O)C[C@H](O)[C@@H]1C/C=C/CCCC(=O)O`, the fold change was 0.96 (inactive).

In the case of `CCCCCCCCCCCCCCCCOC[C@@H](O)COP(=O)(O)O`, the fold change was 0.944 (inactive).

In the case of `NC(=Nc1ccc(F)cc1)NO`, the fold change is 1.01 (inactive).

For `Cn1c([N+](=O)[O-])cc[n+]1C`, the fold change was 0.892 (inactive).

`CCCCC[C@@H](O)/C=C/[C@@H]1[C@@H](C/C=C\CCCC(=O)O)[C@@H](O)C[C@H]1O`: the fold change was 0.977 (inactive).

Take `CCCCC[C@@](C)(O)/C=C/[C@H]1C=CC(=O)[C@@H]1C/C=C\CCCC(=O)O`: the fold change was 0.996 (inactive).

`O=C(O)CCC/C=C\C[C@@H]1[C@@H](CC[C@@H](O)CCc2cccc(C(F)(F)F)c2)[C@H](O)C[C@@H]1O`: the fold change was 0.926 (inactive).

As for `N[C@@H](CCC(=O)N[C@@H](CSN=O)C(=O)NCC(=O)O)C(=O)O`, the fold change was 0.991 (inactive).

With `C#CCOc1ccccc1CCCCCC(=O)NS(C)(=O)=O`, the fold change is 0.952 (inactive).

In the case of `CCCCC/C=C\C/C=C\CCCC/C=C\CCCC(=O)O`, the fold change was 0.985 (inactive).

For `CCCCC[C@@H](O)/C=C/[C@@H]1[C@H](C/C=C\CCCC(=O)O)[C@@H](O)C[C@H]1O`, the fold change is 0.832 (inactive).

Turning to `O=C(O)c1ccc2c(c1)CCCC2`, the fold change is 0.93 (inactive).

With `CCCCCCCC/C=C\CCCCCCCC(=O)OCC`, the fold change is 1 (inactive).

For the compound `CCCCC/C=C\C/C=C\C/C=C\C/C=C\CCCC(=O)OCC(O)CO` (stereo not given), the fold change is 0.924 (inactive).

Regarding `O=C1OC(O)C(c2cc3ccccc3s2)=C1Br` (stereo not given), the fold change is 0.915 (inactive).

Take `CCCCCCCCCCCCCCCCSC[C@H](COP(=O)([O-])OCC[N+](C)(C)C)NC(=O)CCCCCCCCCCCCCCC`: the fold change was 1.04 (inactive).

For `COC(=O)C1=CC[C@@]23CC[C@@H]([C@@](C)(/C=C/C=C(\C)C(=O)O)OC2=O)[C@@]3(OC(C)=O)CC1`, the fold change was 1.15 (inactive).

Regarding `O=C1OC2(c3ccc(O)cc3Oc3cc(OS(=O)(=O)c4c(F)c(F)c(F)c(F)c4F)ccc32)c2ccccc21` (stereo not given), the fold change was 1.09 (inactive).

Consider `CCCCC/C=C\C/C=C\C/C=C\C/C=C\CCCCNC(=O)c1ccc(O)cc1`, for which the fold change was 0.937 (inactive).

For the compound `CCCCC[C@H](O)CC[C@@H]1[C@@H](CCCCCCC(=O)O)[C@@H](O)C[C@H]1O`, the fold change was 0.832 (inactive).

As for `CN`, the fold change was 1.06 (inactive).

Take `CC(=O)[C@H]1[C@H](C#N)C[C@H]2[C@@H]3CC=C4C[C@@H](O)CC[C@]4(C)[C@H]3CC[C@@]21C`: the fold change is 1.01 (inactive).

As for `COC(=O)CCC[C@H](O)[C@H](O)CO`, the fold change was 1.05 (inactive).

In the case of `CCCCC[C@H](O)/C=C/[C@H]1CC[C@@H](O)[C@@H]1CCCCCCC(=O)O`, the fold change is 0.884 (inactive).

On to `CCCCCCCCCCCCCCCCOC[C@H](COP(=O)([O-])OCC[N+](C)(C)C)SC(C)=O`, for which the fold change was 0.92 (inactive).

`CCCCC[C@H](O)/C=C/[C@H]1C=CC(=O)[C@H]1C/C=C\CCCC(=O)O`: the fold change was 1.06 (inactive).

Consider `COc1ccc2c(c1)c(CC(=O)Nc1cccnc1)c(C)n2C(=O)c1ccc(Cl)cc1`, for which the fold change is 0.996 (inactive).

On to `CCCCCCCOC(=O)Cc1c(C)n(C(=O)c2ccc(Cl)cc2)c2ccc(OC)cc12`, for which the fold change is 0.949 (inactive).

Take `CCCCCC#CCC#CCCCCCCCC(=O)O`: the fold change was 0.999 (inactive).

With `CCCCCCCC/C=C\CCCCCCCCCCCC(N)=O`, the fold change is 1.07 (inactive).

For `CCCCCC/C=C\CCCC(=O)CC(=O)N[C@H]1CCOC1=O`, the fold change is 1.06 (inactive).

As for `O=C(O)CCC/C=C\C[C@@H]1[C@@H](CCC(=O)CCc2ccccc2)[C@H](O)C[C@@H]1O`, the fold change was 0.934 (inactive).

Take `O=C(O)CCC/C=C\C[C@H]1C(=O)C=C[C@@H]1CC[C@@H](O)CCc1ccccc1`: the fold change is 0.93 (inactive).

As to `CCCCCC#CCC#CCC#CCCCCCCC(=O)O`, the fold change was 0.97 (inactive).

In the case of `CCCCC[C@H](O)/C=C/[C@@H]1[C@H](C/C=C\CCCC(=O)O)[C@H](O)C[C@H]1O`, the fold change was 0.921 (inactive).

Turning to `O=C1OC[C@@H](Cc2cccc(O)c2)[C@@H]1Cc1cccc(O)c1`, the fold change was 0.923 (inactive).

The same assay, now with this note: A549 miR-34 inducible, Hoechst nuclei count, 48 h; measured here: relative caspase fold change +Dox/-Dox.
With `OC[C@H]1NC[C@H](O)[C@@H](O)[C@@H]1O`, the fold change was 0.787.

With `C[C@@H](C(=O)O)c1ccc(-c2ccccc2)c(F)c1`, the fold change was determined as 0.615.

Consider `CCCCC[C@H](O)/C=C/[C@H]1CC[C@H](O)[C@@H]1CCCCCCC(=O)O`, for which the fold change is 1.33.

For `O=C(O)CCC/C=C\C[C@H]1[C@@H](O)CC(=O)[C@@H]1/C=C/[C@@H](O)CCc1ccccc1`, the fold change was found to be 1.03.

As for `CCCCC[C@H](O)/C=C/[C@H]1C(=O)C[C@H](O)[C@@H]1C/C=C/CCCC(=O)O`, the fold change is 1.11.

Consider `CCCCCCCCCCCCCCCCOC[C@@H](O)COP(=O)(O)O`, for which the fold change worked out at 0.298.

Regarding `NC(=Nc1ccc(F)cc1)NO`, the fold change amounted to 1.07.

For the compound `Cn1c([N+](=O)[O-])cc[n+]1C`, the fold change was found to be 0.659.

Turning to `CCCCC[C@@H](O)/C=C/[C@@H]1[C@@H](C/C=C\CCCC(=O)O)[C@@H](O)C[C@H]1O`, the fold change turned out to be 1.24.

Take `CCCCC[C@@](C)(O)/C=C/[C@H]1C=CC(=O)[C@@H]1C/C=C\CCCC(=O)O`: the fold change was 1.14.

Take `O=C(O)CCC/C=C\C[C@@H]1[C@@H](CC[C@@H](O)CCc2cccc(C(F)(F)F)c2)[C@H](O)C[C@@H]1O`: the fold change was determined as 1.34.

Consider `N[C@@H](CCC(=O)N[C@@H](CSN=O)C(=O)NCC(=O)O)C(=O)O`, for which the fold change was determined as 0.986.

Take `C#CCOc1ccccc1CCCCCC(=O)NS(C)(=O)=O`: the fold change came out at 0.875.

On to `CCCCC/C=C\C/C=C\CCCC/C=C\CCCC(=O)O`, for which the fold change worked out at 0.344.

As to `CCCCC[C@@H](O)/C=C/[C@@H]1[C@H](C/C=C\CCCC(=O)O)[C@@H](O)C[C@H]1O`, the fold change is 1.39.

Turning to `O=C(O)c1ccc2c(c1)CCCC2`, the fold change amounted to 0.342.

For `CCCCCCCC/C=C\CCCCCCCC(=O)OCC`, the fold change is 0.399.

In the case of `CCCCC/C=C\C/C=C\C/C=C\C/C=C\CCCC(=O)OCC(O)CO` (stereo not given), the fold change is 0.738.

As for `O=C1OC(O)C(c2cc3ccccc3s2)=C1Br` (stereo not given), the fold change amounted to 0.534.

`CCCCCCCCCCCCCCCCSC[C@H](COP(=O)([O-])OCC[N+](C)(C)C)NC(=O)CCCCCCCCCCCCCCC`: the fold change came out at 0.778.

`COC(=O)C1=CC[C@@]23CC[C@@H]([C@@](C)(/C=C/C=C(\C)C(=O)O)OC2=O)[C@@]3(OC(C)=O)CC1`: the fold change came out at 0.682.

Regarding `O=C1OC2(c3ccc(O)cc3Oc3cc(OS(=O)(=O)c4c(F)c(F)c(F)c(F)c4F)ccc32)c2ccccc21` (stereo not given), the fold change stood at 0.755.

With `CCCCC/C=C\C/C=C\C/C=C\C/C=C\CCCCNC(=O)c1ccc(O)cc1`, the fold change is 0.908.

Regarding `CCCCC[C@H](O)CC[C@@H]1[C@@H](CCCCCCC(=O)O)[C@@H](O)C[C@H]1O`, the fold change is 1.1.

On to `CN`, for which the fold change was 0.984.

Regarding `CC(=O)[C@H]1[C@H](C#N)C[C@H]2[C@@H]3CC=C4C[C@@H](O)CC[C@]4(C)[C@H]3CC[C@@]21C`, the fold change came out at 1.04.

For the compound `COC(=O)CCC[C@H](O)[C@H](O)CO`, the fold change is 0.845.

Consider `CCCCC[C@H](O)/C=C/[C@H]1CC[C@@H](O)[C@@H]1CCCCCCC(=O)O`, for which the fold change amounted to 1.26.

As to `CCCCCCCCCCCCCCCCOC[C@H](COP(=O)([O-])OCC[N+](C)(C)C)SC(C)=O`, the fold change turned out to be 0.945.

In the case of `CCCCC[C@H](O)/C=C/[C@H]1C=CC(=O)[C@H]1C/C=C\CCCC(=O)O`, the fold change worked out at 1.6.

Turning to `COc1ccc2c(c1)c(CC(=O)Nc1cccnc1)c(C)n2C(=O)c1ccc(Cl)cc1`, the fold change amounted to 0.947.

Take `CCCCCCCOC(=O)Cc1c(C)n(C(=O)c2ccc(Cl)cc2)c2ccc(OC)cc12`: the fold change amounted to 0.801.

For the compound `CCCCCC#CCC#CCCCCCCCC(=O)O`, the fold change turned out to be 0.839.

Regarding `CCCCCCCC/C=C\CCCCCCCCCCCC(N)=O`, the fold change was 0.823.

As to `CCCCCC/C=C\CCCC(=O)CC(=O)N[C@H]1CCOC1=O`, the fold change amounted to 1.36.

Take `O=C(O)CCC/C=C\C[C@@H]1[C@@H](CCC(=O)CCc2ccccc2)[C@H](O)C[C@@H]1O`: the fold change was determined as 1.4.

For `O=C(O)CCC/C=C\C[C@H]1C(=O)C=C[C@@H]1CC[C@@H](O)CCc1ccccc1`, the fold change was 1.2.

Turning to `CCCCCC#CCC#CCC#CCCCCCCC(=O)O`, the fold change is 0.33.

As for `CCCCC[C@H](O)/C=C/[C@@H]1[C@H](C/C=C\CCCC(=O)O)[C@H](O)C[C@H]1O`, the fold change was found to be 1.6.

Turning to `O=C1OC[C@@H](Cc2cccc(O)c2)[C@@H]1Cc1cccc(O)c1`, the fold change stood at 1.92.
